Test results as given in the supplement of paper PMC12282887.
± gives the standard deviation of the averaged measurements.

How the values were obtained:
Experiment in all cases: promoter activity interaction Z-score (Lux/OD deviation from empty-vector control); higher = stronger promoter induction by the compound
[1] = tested on: E. coli BW25113 acrABp lux reporter
In short: (§1)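 Low-copy luxCDABE promoter reporters were carried by E. coli BW25113, either wild type or lacking one of three genes, grown in 40 µl LB Lennox in 384-well plates at 37°C. Each compound was run at four 1:2 dilutions in biological duplicates, with OD600 and luminescence read every 30 min for 12 h. Integration used 0–8 h for wild type and 1–9 h for deletion strains, and wells under 10% of the median growth value were removed. Luminescence normalised to growth was fitted against a control, and the Z-transformed residual is the score.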

[2] = tested on: E. coli BW25113 micFp lux reporter
In short: as §1

[3] = tested on: E. coli BW25113 ompFp lux reporter
In short: as §1

[4] = tested on: E. coli BW25113 robp lux reporter
In short: as §1

[5] = tested on: E. coli BW25113 soxSp lux reporter
In short: as §1

[6] = tested on: E. coli BW25113 tolCp lux reporter
In short: as §1

[7] = 32.1 µg/ml, genetic background: wild type
[8] = 32.1 µg/ml, genetic background: ΔmarA
[9] = 32.1 µg/ml, genetic background: Δrob
[10] = 32.1 µg/ml, genetic background: ΔsoxS
[11] = 64.2 µg/ml, genetic background: wild type
[12] = 64.2 µg/ml, genetic background: ΔmarA
[13] = 64.2 µg/ml, genetic background: Δrob
[14] = 64.2 µg/ml, genetic background: ΔsoxS
[15] = 128.4 µg/ml, genetic background: wild type
[16] = 128.4 µg/ml, genetic background: ΔmarA
[17] = 128.4 µg/ml, genetic background: Δrob
[18] = 128.4 µg/ml, genetic background: ΔsoxS
[19] = 256.8 µg/ml, genetic background: wild type
[20] = 256.8 µg/ml, genetic background: ΔmarA
[21] = 256.8 µg/ml, genetic background: Δrob
[22] = 256.8 µg/ml, genetic background: ΔsoxS

With `CN(C)C(=O)C(CCN1CCC(O)(c2ccc(Cl)cc2)CC1)(c1ccccc1)c1ccccc1` [Loperamide] the “promoter activity interaction Z-score” value [1, 7] was 0.0421 ± 0.17, the “promoter activity interaction Z-score” value [1, 8] was 0.36 ± 0.083 and the “promoter activity interaction Z-score” value [1, 9] was -0.0142 ± 0.12. For the same molecule, the “promoter activity interaction Z-score” value [1, 10] was 0.372 ± 0.34, the “promoter activity interaction Z-score” value [1, 11] was -0.16 ± 0.23 and the “promoter activity interaction Z-score” value [1, 12] was 0.126 ± 1.6. For the same molecule, the “promoter activity interaction Z-score” value [1, 13] was -0.00894 ± 0.11, the “promoter activity interaction Z-score” value [1, 14] was 0.114 ± 0.11 and the “promoter activity interaction Z-score” value [1, 15] was -0.237 ± 0.23. For the same molecule, the “promoter activity interaction Z-score” value [1, 16] was 0.287 ± 0.52, the “promoter activity interaction Z-score” value [1, 17] was -0.146 ± 0.17 and the “promoter activity interaction Z-score” value [1, 18] was 0.111 ± 0.11. The “promoter activity interaction Z-score” value [1, 19] was 0.213 ± 0.0047, the “promoter activity interaction Z-score” value [1, 20] was -1.07 ± 0.54 and the “promoter activity interaction Z-score” value [1, 21] was 0.0923 ± 0.42. The “promoter activity interaction Z-score” value [1, 22] was -0.358 ± 0.52, the “promoter activity interaction Z-score” value [2, 7] was 0.145 ± 0.076 and the “promoter activity interaction Z-score” value [2, 8] was 0.0394 ± 0.035. For the same molecule, the “promoter activity interaction Z-score” value [2, 9] was 0.0787 ± 0.17, the “promoter activity interaction Z-score” value [2, 10] was -0.0846 ± 0.15 and the “promoter activity interaction Z-score” value [2, 11] was 0.186 ± 0.1. For the same molecule, the “promoter activity interaction Z-score” value [2, 12] was 0.0703 ± 0.0014, the “promoter activity interaction Z-score” value [2, 13] was 0.0931 ± 0.092 and the “promoter activity interaction Z-score” value [2, 14] was -0.0463 ± 0.045. For the same molecule, the “promoter activity interaction Z-score” value [2, 15] was 0.0787 ± 0.19, the “promoter activity interaction Z-score” value [2, 16] was 0.0574 ± 0.025 and the “promoter activity interaction Z-score” value [2, 17] was 0.0936 ± 0.24. The “promoter activity interaction Z-score” value [2, 18] was -0.14 ± 0.12, the “promoter activity interaction Z-score” value [2, 19] was -0.186 ± 0.52 and the “promoter activity interaction Z-score” value [2, 20] was -0.0712 ± 0.25. For the same molecule, the “promoter activity interaction Z-score” value [2, 21] was -0.12 ± 0.022, the “promoter activity interaction Z-score” value [2, 22] was -0.469 ± 0.21 and the “promoter activity interaction Z-score” value [3, 7] was -0.00512 ± 0.32. For the same molecule, the “promoter activity interaction Z-score” value [3, 8] was 0.262 ± 0.052, the “promoter activity interaction Z-score” value [3, 9] was 0.0272 ± 0.031 and the “promoter activity interaction Z-score” value [3, 10] was -0.21 ± 0.06. For the same molecule, the “promoter activity interaction Z-score” value [3, 11] was 0.0346 ± 0.0034, the “promoter activity interaction Z-score” value [3, 12] was -0.0766 ± 0.0049 and the “promoter activity interaction Z-score” value [3, 13] was -0.471 ± 0.21. The “promoter activity interaction Z-score” value [3, 14] was -0.28 ± 0.26, the “promoter activity interaction Z-score” value [3, 15] was -0.593 ± 0.28 and the “promoter activity interaction Z-score” value [3, 16] was -0.537 ± 0.65. For the same molecule, the “promoter activity interaction Z-score” value [3, 17] was -1.29 ± 0.17, the “promoter activity interaction Z-score” value [3, 18] was -1.21 ± 0.3 and the “promoter activity interaction Z-score” value [3, 19] was 0.202 ± 0.2. For the same molecule, the “promoter activity interaction Z-score” value [3, 20] was 0.819 ± 0.3, the “promoter activity interaction Z-score” value [3, 21] was -0.591 ± 0.47 and the “promoter activity interaction Z-score” value [3, 22] was 0.54 ± 0.76. The “promoter activity interaction Z-score” value [4, 7] was -0.195 ± 0.23, the “promoter activity interaction Z-score” value [4, 8] was -0.672 ± 0.52 and the “promoter activity interaction Z-score” value [4, 9] was 0.735 ± 0.061. The “promoter activity interaction Z-score” value [4, 10] was 0.0686 ± 0.097, the “promoter activity interaction Z-score” value [4, 11] was 0.0117 ± 0.077 and the “promoter activity interaction Z-score” value [4, 12] was -0.171 ± 0.68. The “promoter activity interaction Z-score” value [4, 13] was 0.22 ± 0.015, the “promoter activity interaction Z-score” value [4, 14] was 0.000621 ± 0.037 and the “promoter activity interaction Z-score” value [4, 15] was -0.524 ± 0.45. The “promoter activity interaction Z-score” value [4, 16] was -0.323 ± 0.55, the “promoter activity interaction Z-score” value [4, 17] was -0.996 ± 0.2 and the “promoter activity interaction Z-score” value [4, 18] was -0.571 ± 0.73. The “promoter activity interaction Z-score” value [4, 19] was -1.15 ± 0.5, the “promoter activity interaction Z-score” value [4, 20] was -0.901 ± 1.4 and the “promoter activity interaction Z-score” value [4, 21] was -2.1 ± 0.29. The “promoter activity interaction Z-score” value [4, 22] was -1.78 ± 0.21, the “promoter activity interaction Z-score” value [5, 7] was 0.154 ± 0.15 and the “promoter activity interaction Z-score” value [5, 8] was -0.043 ± 0.059. The “promoter activity interaction Z-score” value [5, 9] was 0.355 ± 0.12, the “promoter activity interaction Z-score” value [5, 10] was 0.325 ± 0.045 and the “promoter activity interaction Z-score” value [5, 11] was -0.0625 ± 0.16. The “promoter activity interaction Z-score” value [5, 12] was -0.0378 ± 0.015, the “promoter activity interaction Z-score” value [5, 13] was 0.149 ± 0.035 and the “promoter activity interaction Z-score” value [5, 14] was -0.0736 ± 0.2. For the same molecule, the “promoter activity interaction Z-score” value [5, 15] was 0.0173 ± 0.089, the “promoter activity interaction Z-score” value [5, 16] was 0.196 ± 0.047 and the “promoter activity interaction Z-score” value [5, 17] was -0.0928 ± 0.32. The “promoter activity interaction Z-score” value [5, 18] was -0.2 ± 0.021, the “promoter activity interaction Z-score” value [5, 19] was -0.236 ± 0.14 and the “promoter activity interaction Z-score” value [5, 20] was -0.217 ± 0.25. The “promoter activity interaction Z-score” value [5, 21] was -0.0806 ± 0.13, the “promoter activity interaction Z-score” value [5, 22] was -0.169 ± 0.064 and the “promoter activity interaction Z-score” value [6, 7] was -0.194 ± 0.29. The “promoter activity interaction Z-score” value [6, 8] was -0.0191 ± 0.39, the “promoter activity interaction Z-score” value [6, 9] was -0.0299 ± 0.8 and the “promoter activity interaction Z-score” value [6, 10] was -0.292 ± 0.62. The “promoter activity interaction Z-score” value [6, 11] was 0.0244 ± 0.6, the “promoter activity interaction Z-score” value [6, 12] was 0.821 ± 0.86 and the “promoter activity interaction Z-score” value [6, 13] was -0.356 ± 0.33. The “promoter activity interaction Z-score” value [6, 14] was 0.551 ± 0.73, the “promoter activity interaction Z-score” value [6, 15] was -0.426 ± 0.95 and the “promoter activity interaction Z-score” value [6, 16] was -0.198 ± 0.95. The “promoter activity interaction Z-score” value [6, 17] was -0.855 ± 0.25, the “promoter activity interaction Z-score” value [6, 18] was -0.596 ± 0.53 and the “promoter activity interaction Z-score” value [6, 19] was 0.39 ± 0.18. The “promoter activity interaction Z-score” value [6, 20] was 0.271 ± 1.2, the “promoter activity interaction Z-score” value [6, 21] was 0.764 ± 1 and the “promoter activity interaction Z-score” value [6, 22] was 0.351 ± 0.69.
